# CRFBP-R2 agonist: agonists of human CRF-binding protein/CRF-R2 receptor complex; HEK293 CRF-R2/CRF-BP, calcium dye fluorescence (FLIPR); percent of saturating CRF peptide response; activation, % at 13.2 µM; hit rate 0.46% among 350,000; AID 588473;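 active means activation of at least 50%, plus an integration ratio under a set limit after plate pattern correction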;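 further: plate controls were neutral control wells without compound for no effect and CRF at EC100 for full effect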
# IDE act: IDE (human) activation, cell-based; activation, % at 5.96 µM; P14735; AID 493087; HEK cells, FAbeta-B cleavage, fluorescence polarization; 0% vehicle, 100% cell-free pure enzyme wells; hit rate 0.073% among 340,000;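 active means activation above the mean of all tested compounds plus 3 SD, set per screening campaign, cut at about 17% in these data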
# cardiac RTF act: increases calcium sensitivity of human cardiac regulated thin filaments | hit rate 0.24% among 340,000 | activation, % at 7.2 µM | IANBD-labeled TnC RTF fluorescence at EC20 calcium; 0% EC20 calcium, 100% full calcium;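 active means activation above the mean over all tested compounds plus 3 SD, cut at about 30% in these data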;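 further: rise in fluorescence read as greater calcium sensitivity of cardiac thin filaments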
# TPT1 inhibitor: blocks Candida albicans tRNA 2'-phosphotransferase. hit rate 0.81% among 300,000. recombinant caTPT1, FP RNA substrate dephosphorylation. inhibition, % at 5 µM;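 active means inhibition above the mean of all tested compounds plus 3 SD, set per screening campaign, cut at about 24% in these data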;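 further: plate controls were DMSO alone for no effect and ferristatin control at 100 nM for full effect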
# Cardiac RTF inh: cardiac RTF calcium desensitization | P19429+P45379 | IANBD-labeled cardiac RTF, Ca2+ fluorescence | inhibition, % at 7.15 µM | hit rate 0.12% among 340,000 | AID 493244;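 active means inhibition above the mean inhibition of all tested compounds plus 3 SD, cut at about 17% in these data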;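 further: assay run at fixed EC70 calcium of 1.6 mM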
# IDE cell inh: inhibitors of human insulin-degrading enzyme in cells; inhibition, % at 5.59 µM; hit rate 0.41% among 320,000; HEK cells, FAbetaB cleavage, fluorescence polarization; P14735;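 active means percent inhibition above the average of all tested compounds plus 3 SD, set per screening campaign, cut at about 16% in these data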;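 further: IDE supplied by intact live HEK cells; FP after avidin binding of uncleaved biotin substrate so inhibition keeps polarization high; 0% = DMSO wells and 100% = 60 µM reference IDE inhibitor Ii1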
# Numbers without * were called inactive; · = not tested or not shown. Compounds with a hit are over-represented: about 1.5% of the library has one in this group of screens.
SMILES,CRFBP-R2 agonist,IDE act,cardiac RTF act,TPT1 inhibitor,Cardiac RTF inh,IDE cell inh
O=C(NC1CCCCC1)c1cccc2c1C(=O)c1ccc(N3CCC(Cc4ccccc4)CC3)cc1S2(=O)=O,58.4*,-8.3,89.7*,·,-154.9,6.3
Cc1cc(/C=C2\SC(=S)N(Cc3ccco3)C2=O)c(C)n1-c1cccnc1,54.8*,-16.4,89.0*,·,-85.6,·
CCOC(=O)C1Nc2ccc(Br)cc2C2C=CCC12 (stereo not given),-0.5,5.1,-3.8,3.5,-3.4,-6.1
CCOC(=O)C1=C(c2ccccc2)NC(=O)NC1c1cc(Cl)c(O)c(OC)c1 (stereo not given),-1.5,-5.2,14.2,3.6,-9.6,-1.6
COC(=O)C1=NN(C(=O)c2ccc(Br)cc2)C(O)(C(C)(C)C)C1 (stereo not given),51.7*,-1.5,18.4,·,5.5,·
Nc1ccc2c(O)cc(S(=O)(=O)O)cc2c1,-1.2,-3.9,58.4*,·,-63.2,·
Cc1cc[n+](-c2[nH]c(=O)sc2/C=N/NC([S-])=Nc2ccccc2)cc1,48.9,6.6,41.8*,-42.1,-83.2,0.1
O=C(CNC(=S)N(Cc1ccccc1Cl)C1CCCC1)NCCN1CCOCC1,-0.1,-0.7,2.8,1.8,-14.2,5.2
C1=C(c2ccc(-c3ccccc3)cc2)Nc2ncnn2C1c1ccco1 (stereo not given),208.3*,-136.1,335.9*,·,-425.3,·
Cc1nc2scc(C)n2c(=O)c1S(=O)(=O)NCc1ccc(F)cc1,1.0,-0.1,-2.7,1.2,2.4,-1.8
CS(=O)(=O)N(Cc1ccc(Cl)cc1)c1ccc(C(=O)NCCSc2ccccn2)cc1,53.9*,1.1,2.2,0.5,2.3,4.6
Cc1ccc(S(=O)(=O)NC2CC(C)(C)N(O)C(C)(C)C2)cc1,-2.2,0.7,1.2,·,-6.4,-4.1
COc1ccc(/C=C(\C#N)C(=O)NCc2ccccc2)cc1O,-0.3,-1.4,-1.3,-1.3,-3.6,0.5
Cn1cc(/C=C2\SC(=S)N(N3CCOCC3)C2=O)c2ccccc21,3.4,2.7,18.1,2.9,-8.9,0.0
Cc1nc(-c2ccccc2)sc1C(=O)NN,2.4,-5.6,3.0,2.7,-1.5,-0.6
O=C(Nc1ncc(Cc2ccc(SC(F)F)cc2)s1)c1ccc(OC(F)F)cc1,68.1*,3.5,-5.2,-0.3,12.7,6.6
Cc1nnc(NC(=O)c2sc3nc(-c4cccs4)cc(C(F)(F)F)c3c2N)s1,213.1*,-27.3,23.5,47.0*,-44.7,19.1*
COc1ccc(OC)c(NC(=O)C2CCN(c3cc(-c4ccccc4)nc4ncnn34)CC2)c1,-0.4,-6.7,-4.7,1.1,-13.0,3.1
Cc1cc(C)c2nc(/N=C(\N)NC(=O)Nc3ccccc3)nc(C)c2c1,-1.3,3.9,-10.9,-3.0,1.8,-5.2
O=C(N/N=C/c1cn(-c2ccccc2)nc1-c1ccc2c(c1)OCCO2)c1ccncc1,0.6,25.9*,0.8,0.0,-3.5,-0.6
O=c1c2cc(Br)ccc2nc(-c2ccc(Cl)cc2)n1O,72.7*,1.9,-5.8,-3.1,1.7,3.8
O=C(O)CC(Cc1ccccc1)(C(=O)O)c1ccccc1 (stereo not given),1.4,-3.2,11.2,-1.4,-4.2,-1.1
C/C(=N\NC(=O)c1nn(C)c(C)c1Br)c1cccc(NC(=O)c2ccoc2C)c1,-0.8,3.5,-5.6,-4.3,-3.9,-7.1
CC(C)(C)c1ccc(C(=O)NC(=S)NNC(=O)COc2ccccc2)cc1,95.7*,-13.7,0.0,-7.2,-10.9,0.4
COC(=O)C1=NN(C(=O)c2cccc(Cl)c2)C(O)(C(C)(C)C)C1 (stereo not given),88.5*,-0.3,6.8,-2.0,-8.9,-4.7
O=C(O)CNC(=O)C1(NC(=O)OCc2ccccc2)CCCC1,-0.8,0.6,9.6,·,-14.0,·
Cn1c(=O)c(C(=O)COc2ccc(C#N)cc2)c(N)n(Cc2ccccc2)c1=O,55.0*,-1.1,-0.1,-3.4,-4.4,-3.0
O=C(N/N=C/c1ccc([N+](=O)[O-])o1)c1cc2ccccc2o1,-0.6,1.0,0.8,0.8,-14.1,-3.0
CC(=O)Nc1cccc(OCCCNS(=O)(=O)c2ccc(C#N)cc2)c1,0.9,2.9,0.5,2.2,0.2,8.3
CCCNC(=O)c1ccccc1SCc1c(C)noc1C,0.6,-0.7,-6.8,0.0,-5.1,-6.3
